According to the supplement of paper PMC10849652:
Of roughly 7,900 targets only a part is listed; those with a hit were picked by preference. About 0.6% of all pairs of compound and target were hits. A number with no mark means an inactive call.

Key:
Assay in all cases: log2 fold change, soluble protein after heating vs DMSO (PISA); higher = thermal stabilisation; K562 cells, 10 uM, 30 min; active = over 0.2 and 3.5 SD of the protein, either way, in both replicates (recomputed)
[1] = compound: C/C(=N\NC(=O)C1=CC(=CC=C1)S(=O)(=O)N2CCOCC2)/C3=C(C=CC(=C3)Cl)O
Outline: (§1)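 Values are thermal stability changes relative to control samples and are taken from duplicates. They are stated as log2 fold changes. Before quantification by TMTpro 16plex LC-MS/MS with equalised channel sums, K562 cells at 2×10^6 cells/mL were treated with 10 μM compound for 30 min, heated in aliquots for 3 min across 48°C-58°C, pooled, extracted in PBS with 0.5% NP-40 at 4°C, and centrifuged at 21,000xg for 90 min to give the soluble supernatant.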

[2] = compound: C1=CC2=C(C=CC(=C2)/C=C\3/C(=O)NC(=NCC4=CC=CS4)S3)N=C1
Outline: as §1

[3] = compound: C1=CC2=NC=CN=C2C=C1/C=C/3\C(=O)NC(=O)S3
Outline: as §1

[4] = compound: C1=CC=C(C=C1)C2=NC(=C(N2)C3=CC=NC=C3)C4=CC(=C(C=C4)Cl)O
Outline: as §1

[5] = compound: C1=CC=C2C(=C1)C3=NNC4=CC=CC(=C43)C2=O
Outline: as §1

[6] = compound: C1CCN(C1)C(=O)NC2=CC=CC(=C2)NC3=NC=C(C(=N3)NCCC4=CN=CN4)Br
Outline: as §1

[7] = compound: C1CN(CCC1(CC2=CC=C(C=C2)Cl)N)C3=NC=NC4=C3C=CN4
Outline: as §1

[8] = compound: C1COCCN1CCN2C3=CC=CC=C3N=C2NC(=O)C4=CC(=CC=C4)[N+](=O)[O-] [IRAK-1-4 Inhibitor I]
Outline: as §1

[9] = compound: C=CC(=O)N1CCC[C@@H](n2nc(-c3ccc(Oc4ccccc4)cc3)c3c(N)ncnc32)C1 [ibrutinib]
Outline: as §1

[10] = compound: CC(=O)c1cnc2ccc(-c3cc(Cl)c(O)c(Cl)c3)nc2c1N[C@H]1CC[C@H](CN(C)C)CC1
Outline: as §1

[11] = compound: CC(C)(C)Cn1c(N)nc2ccc(-c3[nH]c(C(C)(C)C)nc3-c3ccc(F)cc3)nc21 [ralimetinib]
Outline: as §1

[12] = compound: CC(C)C[C@@H](C=O)NC(=O)[C@H](CC(C)C)NC(=O)[C@H](CC(C)C)NC(=O)OCc1ccccc1
Outline: as §1

[13] = compound: CC(C)N(C[C@H]1O[C@@H](n2cnc3c(N)ncnc32)[C@H](O)[C@@H]1O)[C@H]1C[C@@H](CCc2nc3cc(C(C)(C)C)ccc3[nH]2)C1 [pinometostat]
Outline: as §1

[14] = compound: CC1=C(C2=C(C=C1)C(=O)C3=CC=CC=C3N2CCCN)C
Outline: as §1

[15] = compound: C1=CC(=C(C=C1Cl)C2=NC3=NC=CN=C3C(=N2)NC4=CC=NC=C4)F
Outline: as §1

[16] = compound: C1=CC(=CC=C1C2=NC3=C(N2)C=C(C=C3)C(=O)N)OC4=CC=C(C=C4)Cl
Outline: as §1

[17] = compound: CC(C)(O)CC(=O)NCCn1ccc2ncnc(Nc3ccc(Oc4cccc(C(F)(F)F)c4)c(Cl)c3)c21
Outline: as §1

[18] = compound: CC(C)C1=C2N=C(C=C(N2N=C1)NCC3=CC=CC=C3)NCCCCCCN
Outline: as §1

[19] = compound: CC1=C(C(CC(=O)N1)C2=CC=C(C=C2)C(F)(F)F)C(=O)NC3=C(C=C4C(=C3)C=NN4)F
Outline: as §1

[20] = compound: C#Cc1cccc(Nc2ncnc3cc(OCCOC)c(OCCOC)cc23)c1 [erlotinib]
Outline: as §1

Sequence of UniProt O75446 (O75446 whole entry, looked up): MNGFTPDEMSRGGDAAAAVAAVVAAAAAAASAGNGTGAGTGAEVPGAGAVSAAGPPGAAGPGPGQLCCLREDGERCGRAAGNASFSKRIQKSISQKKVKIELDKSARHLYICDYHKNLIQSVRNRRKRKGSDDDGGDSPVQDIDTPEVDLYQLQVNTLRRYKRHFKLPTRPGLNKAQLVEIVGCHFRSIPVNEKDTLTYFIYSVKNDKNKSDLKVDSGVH
Sequence of UniProt Q7L099 (Q7L099 whole entry, looked up): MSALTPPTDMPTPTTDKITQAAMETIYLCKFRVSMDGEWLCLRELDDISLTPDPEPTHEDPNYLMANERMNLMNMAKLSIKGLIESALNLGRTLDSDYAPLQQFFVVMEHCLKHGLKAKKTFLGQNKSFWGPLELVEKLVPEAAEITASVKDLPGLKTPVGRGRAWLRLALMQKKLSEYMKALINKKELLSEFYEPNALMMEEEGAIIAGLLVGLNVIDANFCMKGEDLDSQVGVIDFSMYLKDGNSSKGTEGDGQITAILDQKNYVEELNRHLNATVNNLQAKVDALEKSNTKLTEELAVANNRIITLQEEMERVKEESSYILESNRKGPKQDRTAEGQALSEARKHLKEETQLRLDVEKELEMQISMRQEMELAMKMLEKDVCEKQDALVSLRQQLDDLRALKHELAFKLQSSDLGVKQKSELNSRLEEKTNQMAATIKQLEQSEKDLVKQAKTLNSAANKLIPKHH
Sequence of UniProt Q02383 (Q02383 whole entry, looked up): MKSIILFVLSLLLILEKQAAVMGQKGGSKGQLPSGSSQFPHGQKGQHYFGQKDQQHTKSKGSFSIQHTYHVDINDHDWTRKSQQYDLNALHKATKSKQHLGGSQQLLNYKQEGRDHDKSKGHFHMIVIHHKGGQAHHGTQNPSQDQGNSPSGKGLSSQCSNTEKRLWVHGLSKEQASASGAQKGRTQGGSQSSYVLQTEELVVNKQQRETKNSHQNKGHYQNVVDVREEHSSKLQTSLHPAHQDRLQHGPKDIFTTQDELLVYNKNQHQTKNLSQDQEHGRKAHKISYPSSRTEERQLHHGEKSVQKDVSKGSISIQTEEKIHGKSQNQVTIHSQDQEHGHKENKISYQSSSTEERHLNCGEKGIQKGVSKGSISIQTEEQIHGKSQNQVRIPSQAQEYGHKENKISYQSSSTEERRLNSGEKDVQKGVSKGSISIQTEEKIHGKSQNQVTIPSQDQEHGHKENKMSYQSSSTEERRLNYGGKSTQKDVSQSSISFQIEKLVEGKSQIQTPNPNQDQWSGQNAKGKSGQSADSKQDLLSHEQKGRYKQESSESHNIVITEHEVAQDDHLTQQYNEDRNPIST
Sequence of UniProt O95716 (O95716 whole entry, looked up): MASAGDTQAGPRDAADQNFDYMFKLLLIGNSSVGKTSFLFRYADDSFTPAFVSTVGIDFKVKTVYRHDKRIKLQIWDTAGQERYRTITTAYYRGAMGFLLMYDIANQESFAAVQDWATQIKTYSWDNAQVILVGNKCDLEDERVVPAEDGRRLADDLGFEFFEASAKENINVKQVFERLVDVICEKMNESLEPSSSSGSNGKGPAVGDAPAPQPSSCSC
Sequence of UniProt Q5T8P6 (Q5T8P6 whole entry, looked up): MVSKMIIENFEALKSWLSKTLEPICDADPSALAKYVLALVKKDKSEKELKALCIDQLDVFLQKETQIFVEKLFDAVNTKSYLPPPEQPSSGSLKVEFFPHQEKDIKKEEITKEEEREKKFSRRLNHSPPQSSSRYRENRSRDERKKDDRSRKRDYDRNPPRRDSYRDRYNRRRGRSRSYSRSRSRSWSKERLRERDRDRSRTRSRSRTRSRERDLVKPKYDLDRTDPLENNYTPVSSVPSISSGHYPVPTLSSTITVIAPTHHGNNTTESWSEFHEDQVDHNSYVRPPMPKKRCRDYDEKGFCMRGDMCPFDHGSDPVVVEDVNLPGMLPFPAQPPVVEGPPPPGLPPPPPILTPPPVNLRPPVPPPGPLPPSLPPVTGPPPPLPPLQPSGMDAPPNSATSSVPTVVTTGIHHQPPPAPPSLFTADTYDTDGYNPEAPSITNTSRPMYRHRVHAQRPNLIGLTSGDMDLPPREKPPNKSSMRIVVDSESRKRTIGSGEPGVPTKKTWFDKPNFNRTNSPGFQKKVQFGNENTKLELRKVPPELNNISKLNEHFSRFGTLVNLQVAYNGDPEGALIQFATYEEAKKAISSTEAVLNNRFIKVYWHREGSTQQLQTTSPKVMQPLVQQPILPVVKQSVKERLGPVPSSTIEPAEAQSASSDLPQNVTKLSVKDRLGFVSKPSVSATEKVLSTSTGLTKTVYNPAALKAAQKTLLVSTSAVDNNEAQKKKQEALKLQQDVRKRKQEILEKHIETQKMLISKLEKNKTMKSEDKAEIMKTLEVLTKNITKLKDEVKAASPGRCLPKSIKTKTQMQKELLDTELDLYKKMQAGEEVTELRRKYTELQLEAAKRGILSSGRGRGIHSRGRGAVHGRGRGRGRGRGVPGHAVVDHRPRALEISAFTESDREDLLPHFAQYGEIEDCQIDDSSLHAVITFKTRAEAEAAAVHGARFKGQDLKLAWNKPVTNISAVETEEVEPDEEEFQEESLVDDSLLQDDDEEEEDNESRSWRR
Sequence of UniProt Q04206 (Q04206 whole entry, looked up): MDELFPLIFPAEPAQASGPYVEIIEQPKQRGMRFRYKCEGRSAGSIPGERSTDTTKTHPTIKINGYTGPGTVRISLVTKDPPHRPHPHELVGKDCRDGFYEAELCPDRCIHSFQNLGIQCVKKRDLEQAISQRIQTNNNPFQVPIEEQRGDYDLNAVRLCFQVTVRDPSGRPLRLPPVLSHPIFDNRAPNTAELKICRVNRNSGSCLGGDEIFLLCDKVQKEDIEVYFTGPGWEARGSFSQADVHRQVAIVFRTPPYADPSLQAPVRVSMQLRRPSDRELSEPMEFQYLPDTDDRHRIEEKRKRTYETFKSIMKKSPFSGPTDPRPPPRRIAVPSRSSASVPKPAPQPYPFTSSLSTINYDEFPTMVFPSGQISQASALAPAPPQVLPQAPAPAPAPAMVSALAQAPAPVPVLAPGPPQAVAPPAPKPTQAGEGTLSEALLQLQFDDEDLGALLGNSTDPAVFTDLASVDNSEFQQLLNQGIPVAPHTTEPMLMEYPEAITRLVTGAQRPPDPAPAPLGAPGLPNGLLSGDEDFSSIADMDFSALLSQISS
Sequence of UniProt Q5VTB9 (Q5VTB9 whole entry, looked up): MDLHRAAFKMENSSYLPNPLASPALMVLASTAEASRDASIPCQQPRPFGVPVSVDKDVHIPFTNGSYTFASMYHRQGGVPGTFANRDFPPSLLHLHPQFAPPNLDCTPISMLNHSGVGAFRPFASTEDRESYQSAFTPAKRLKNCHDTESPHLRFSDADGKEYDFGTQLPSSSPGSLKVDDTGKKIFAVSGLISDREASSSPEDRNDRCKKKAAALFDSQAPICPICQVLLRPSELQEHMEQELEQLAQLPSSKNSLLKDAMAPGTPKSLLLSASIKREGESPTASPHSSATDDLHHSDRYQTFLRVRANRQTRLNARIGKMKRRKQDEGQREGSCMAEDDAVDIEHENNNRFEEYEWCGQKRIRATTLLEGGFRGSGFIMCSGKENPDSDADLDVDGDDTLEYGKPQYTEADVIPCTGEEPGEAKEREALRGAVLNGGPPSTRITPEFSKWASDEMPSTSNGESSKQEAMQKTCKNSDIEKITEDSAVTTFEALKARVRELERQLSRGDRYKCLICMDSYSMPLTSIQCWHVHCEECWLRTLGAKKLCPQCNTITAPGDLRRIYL

Target | log2 fold change [1] | log2 fold change [2] | log2 fold change [3] | log2 fold change [4] | log2 fold change [5] | log2 fold change [6] | log2 fold change [7] | log2 fold change [8] | log2 fold change [9] | log2 fold change [10] | log2 fold change [11] | log2 fold change [12] | log2 fold change [13] | log2 fold change [14] | log2 fold change [15] | log2 fold change [16] | log2 fold change [17] | log2 fold change [18] | log2 fold change [19] | log2 fold change [20]
RAD50, A0A494C0Y7 | -0.029 | 0.049 | -0.077 | -0.111 | 0.048 | -0.033 | 0.143 | 0.015 | 0.072 | -0.037 | -0.085 | 0.196 | 0.015 | 0.051 | – | – | – | – | – | –
RPS3A (UniProt D6R9B6) | -0.359 | 0.198 | – | – | -0.243 | 0.303 | 0.034 | – | – | -0.124 | – | – | – | -0.363 | – | – | – | – | – | –
RELA (UniProt Q04206) | 0.034 | -0.007 | 0.014 | -0.002 | 0.004 | -0.022 | 0.011 | -0.011 | -0.002 | 0.022 | 0.025 | 0.031 | 0.003 | -0.054 | 0.003 | -0.011 | 0 | -0.018 | -0.022 | –
RBM26 isoform 3 (UniProt Q5T8P6) | 0.22 | -0.079 | – | – | -0.149 | – | – | – | – | -0.528 | – | – | – | – | – | – | – | – | – | –
RCOR3 isoform 3 (UniProt Q9P2K3) | 0.084 | 0.022 | -0.01 | -0.011 | 0.018 | -0.003 | 0.057 | 0.009 | -0.053 | -0.188 | 0.017 | 0.062 | -0.038 | -0.035 | – | -0.008 | – | -0.048 | 0.011 | 0.116
RUFY3 isoform 3 (UniProt Q7L099) | 0.012 | -0.028 | – | 0.011 | 0.065 | -0.075 | -0.07 | -0.008 | – | 0.023 | 0.196 | -0.054 | 0.035 | 0.044 | – | -0.03 | – | -0.098 | -0.123 | 0.019
SAFB2 (UniProt K7EQU4) | – | – | -0.277 | – | – | – | – | -0.129 | 0.131 | – | – | – | -0.051 | – | -0.172 | – | -0.042 | – | -0.31 | –
SEMG2 (UniProt Q02383) | 1.75 | 0.237 | -0.042 | – | -0.562 (active) | -0.071 | 0.06 | – | -0.031 | -0.148 | – | – | – | 0.049 | 0.047 | – | -0.011 | – | -0.031 | –
RPS3 (UniProt E9PJN9) | – | – | – | 0.203 | – | 0.021 | -0.151 | – | – | – | 0.228 | 0.134 | – | -0.126 | – | – | – | – | – | –
RAB3D (UniProt O95716) | 0.036 | -0.055 | 0.006 | -0.145 | -0.058 | 0.007 | 0.036 | – | -0.096 | -0.02 | 0.133 | -0.605 (active) | – | -0.104 | – | -0.141 | – | 0.121 | -0.14 | -0.094
RPS19 (UniProt M0R2L9) | -0.054 | -0.246 | – | – | 0.732 | 0.522 | -0.095 | – | – | -0.083 | – | – | – | -0.177 | – | – | – | – | 0.538 | –
RNF220 isoform 3 (UniProt Q5VTB9) | -0.021 | -0.05 | – | – | -0.055 | – | – | – | – | 0.086 | – | – | – | – | – | 0.229 | – | 0.056 | – | -0.109
SAP30 (UniProt O75446) | 0.061 | 0.018 | – | – | -0.13 | – | – | 0.018 | – | 0.085 | – | – | 0.111 | – | -0.069 | -0.027 | 0.151 | 0.111 | 0.041 | -0.04
